MCF10A rerep = DNA re-replication induction in MCF 10a cells | 350,000 tested, 2.9% active | MCF 10A DNA re-replication, Hoechst nuclear intensity, 48 h | Potency, µM (titrated, usually from 46.1 µM), actives largely listed as activators | AID 624296; also: nearly all actives have a fitted effect of over 50% in size
SW480 rereplic = inducers of DNA re-replication in SW480 colon cancer cells | SW480 DNA re-replication, Hoechst DNA content imaging, 48 h | Potency, µM (series often up to 46.1 µM), actives largely listed as activators | 340,000 tested, 1.8% active; also: nearly all actives have a fitted effect of over 55% in size
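Image-based DNA-content assay: after two days of treatment, nuclei were labelled with the DNA dye Hoechst and imaged, and hits were compounds raising the count of nuclei showing high fluorescence intensity.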
ELG1 DNA repair = blocks ELG1-dependent DNA repair in HEK293T cells; AID 504467; HEK293T ELG1-luciferase reporter, luminescence, 16 h; DNA damage induced by 5-fluorouridine; 330,000 tested, 2.3% active; Potency, µM (highest dose often 46.1 µM), usual class: inhibitors; also: nearly all actives have a fitted effect of over 55% in size
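Luminescence from the luciferase reporter, measured 30 min after ONE-Glo reagent at room temperature, was the read-out. Beforehand, 2,000 cells per well were exposed for 16 hr at 37 °C to 5-fluorouridine together with compound or vehicle.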
RORg inh = inhibitors of mouse ROR gamma transcriptional activity | 310,000 tested, 5.4% active | P51450 | Drosophila S2 Gal4-RORgamma UAS-luciferase reporter, 20 h | Potency, µM (titrated, usually from 53.6 µM), most hits filed as inhibitors | AID 2551; also: nearly all actives have a fitted effect of over 60% in size
Target sequence (P51450 whole entry, looked up, the tested form may be a part): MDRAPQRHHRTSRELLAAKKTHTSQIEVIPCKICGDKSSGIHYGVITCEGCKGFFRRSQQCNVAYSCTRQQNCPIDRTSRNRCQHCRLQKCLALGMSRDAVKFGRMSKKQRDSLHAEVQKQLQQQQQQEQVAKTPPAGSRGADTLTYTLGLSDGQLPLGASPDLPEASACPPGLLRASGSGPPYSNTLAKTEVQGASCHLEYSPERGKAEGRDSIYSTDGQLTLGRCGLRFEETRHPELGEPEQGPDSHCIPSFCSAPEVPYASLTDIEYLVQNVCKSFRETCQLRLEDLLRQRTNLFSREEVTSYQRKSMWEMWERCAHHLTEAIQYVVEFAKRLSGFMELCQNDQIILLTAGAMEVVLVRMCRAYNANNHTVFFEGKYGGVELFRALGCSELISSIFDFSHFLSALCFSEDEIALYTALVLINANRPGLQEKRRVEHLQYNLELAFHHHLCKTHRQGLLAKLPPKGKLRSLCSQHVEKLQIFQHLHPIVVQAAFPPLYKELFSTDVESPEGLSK
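A Gal4/UAS one-hybrid system in insect cells: metallothionein-promoter Gal4–ROR gamma fusion plus Photinus luciferase reporter. Copper sulfate 700 uM final, 20 hr ambient incubation, luminescent detection after 10 min with reagent.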
Gal4-VP16 FLuc = counter-screen for ROR gamma inhibitors: Gal4-VP16 reporter; Drosophila S2 Gal4-VP16 UAS-luciferase, luminescence, 20 h; 310,000 tested, 3.5% active; Potency, µM (top dose mostly 53.6 µM), actives largely listed as inhibitors;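 also: Gal4-VP16 expression switched on by copper sulfate through the metallothionein promoter; nearly all actives have a fitted effect of over 50% in size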
Hits are given with their value; i = inactive; ? = inconclusive; nt = no result given; ! = a repeat was not active; [ ] = dose if it differs, or a comment. The list is not random: actives were taken first. Their share in the collection is about 10%. Calls follow the shape of the dose curve; as a rule, active = well fitted curve in the direction sought with a large enough effect; inconclusive = small, poorly fitted or top-dose-only effect, or another doubt; inactive = no such curve, though single readings can be large; an effect the other way counts as inactive or inconclusive.

SMILES	MCF10A rerep	SW480 rereplic	ELG1 DNA repair	RORg inh	Gal4-VP16 FLuc
Cc1ccc(NC(=O)Cc2nc(COC(=O)c3c(F)cccc3Cl)cs2)cc1	i	i	18µM	nt	nt
CCCCCCCCCc1nc2sc3c(c2c(=O)n1NC(=O)c1ccccc1[N+](=O)[O-])CC(C)(C)OC3	2.9µM	i	?	i	i
CCCN(CCC)S(=O)(=O)c1ccc(C(=O)Nc2ccc(S(=O)(=O)Nc3nnc(CC)s3)cc2)cc1	i	i	i	i	i
CCCCN(C)C(=O)c1cc2c(s1)-c1ccccc1S(=O)(=O)C2	i	i	i	i	i
Cc1cccc(Oc2nc3c(c(=O)n(C)c(=O)n3C)n2C)c1	i	i	?	i	i
Fc1ccc2c(c1)C(c1ccncc1)=NNC(c1ccccc1)=N2	i	i	i	10µM	?
O=c1cc(CO)[nH]cc1OCc1ccccc1	i	i	i	i	i
Cc1cc(Br)ccc1NC(=O)CN(C)C(=O)c1ccc(-n2cncn2)c([N+](=O)[O-])c1	i	i	i	nt	nt
O=C(O)c1ccccc1N/N=C\c1ccnc2ccccc12	i	i	?	5µM	?
O=C(O)C1CC=CCC1C(=O)N1CCN(c2nc(-c3ccccc3Cl)c3cc(Br)ccc3n2)CC1 (stereo unspecified)	23µM	18µM	i	i	i
COc1ccc(C(=O)N/N=C/c2ccc(N3CCOCC3)o2)cc1OC	i	i	i	?	i
COC(=O)[C@@H]1C[C@@H]2CC[C@@H](O)C[C@@H]2N1Cc1ccccc1OS(=O)(=O)c1ccc(C)cc1	i	i	i	i	i
Cc1ccc(Cl)c(OCC(=O)Nc2cc(S(=O)(=O)N3CCOCC3)ccc2N2CCCC2)c1	i	i	?	i	i
CS(=O)(=O)c1ccc(C(=O)OCc2nnc(-c3ccc(Cl)cc3)o2)cc1[N+](=O)[O-]	3.7µM	?	?	10µM	i
COc1ccc(-c2nnc(SCC(=O)NC(=O)Cc3ccccc3)n2C)cc1	i	?	i	nt	nt
COCCCNC(=S)N(Cc1ccccc1)Cc1ccccc1	i	i	i	16µM	?
CCC(=O)NC(c1ccc(C)cc1)c1cc(Cl)c2cccnc2c1O (stereo unspecified)	i	?	3.66µM	nt	nt
Cc1ccc(/C=C/C(=O)Nc2sc3c(c2C#N)CCCC3)o1	?	1.2µM	?	i	i
CCN(CC)c1ccc(Nc2nc(N3CCOCC3)c3ccccc3n2)cc1	?	?	?	i	11.2µM
COc1ccc2cc(CN(Cc3ccco3)C(=S)NCC3CCCO3)c(=O)[nH]c2c1 (stereo unspecified)	?	i	23.1µM	i	i
O=C(Nc1ccc(Br)cc1)N1CCCCC1	i	i	?	i	i
Cc1c(Cl)cccc1NC(=S)N(C)CCC#N	i	i	i	i	i
CCCCCCSc1cc(-c2nc3ccc(Cl)cn3c2NCCCC)ccc1OC	i	i[9.22 µM]	i	nt	nt
COc1ccc(/C=C/C(=O)NCc2c(C)nn(C)c2C)cc1COc1ccc(Br)cc1	3.66µM	?	i	i	?
COc1ccc(Br)cc1C(=O)Nc1cccc(-c2nnc(-c3ccco3)o2)c1	i	i	nt	nt	nt
SMILES	MCF10A rerep	SW480 rereplic	ELG1 DNA repair	RORg inh	Gal4-VP16 FLuc
Cc1ccc(S(=O)(=O)NNC(=O)c2c(O)c3ccccc3[nH]c2=O)cc1	5.8µM	?	i	i	i
O=C(COC(=O)/C=C/c1ccc(F)cc1)Nc1nnc(-c2ccccc2)o1	i	i	i	nt	nt
COc1ccc(OCC(=O)Nc2ccc3c(c2)nc(CCN2CCC(C)CC2)n3C)cc1	i	i	i	i	i
COc1cccc(CN(C)C(=O)c2ccc(OCC(=O)Nc3cccc(C(F)(F)F)c3)c(OC)c2)c1	i	i	14.6µM	nt	nt
COc1ccc(S(=O)(=O)N(n2c(C)nnc2-n2nc(C)cc2C)S(=O)(=O)c2ccc(OC)cc2)cc1	i	i	i	i	i
CCOc1ccc(NC(=S)NCCN2CCN(Cc3ccccc3)CC2)cc1	i	i	?	11µM	?
N#C/C(=C\c1ccc(-c2ccccc2[N+](=O)[O-])o1)C(=O)Nc1nc(-c2cccs2)cs1	?	i	21µM	?	i
CN(C)C(=S)SCC(=O)Nc1cccc(C(F)(F)F)c1	i	i	?	i	i
O=C(N/N=C/c1ccc[nH]1)c1c[nH]c2ccccc12	i	7.31µM	?	nt	nt
COc1ccc2c(C=Nc3c(C)n(C)n(-c4ccccc4)c3=O)c(O)n(Cc3ccco3)c(=O)c2c1	18µM!	i	?	?	i
Nc1ccc(C(=O)N/N=C\c2cc(N=Nc3cccc4ccccc34)ccc2O)cc1	i[0.0737 µM]	?	?	1.58µM	5.62µM
